The values below come from PubChem BioAssay (Tox21).

Results filed as inconclusive are left out. Where a call stands in place of a potency, no number is given. The source holds several records for some structures; these can differ, active in one and inactive in another. The source made the active and inactive calls. Calls follow the shape of the dose curve; as a rule, active = well fitted inhibition curve with a large enough effect in the repeat runs; inconclusive = weak or mixed curves, or effect the other way; inactive = no such curve, though single readings can be large or run the other way.
Potency is read from the fitted curve at half-maximal effect.

In this test the target is Nuclear receptor ROR-gamma (Homo sapiens) (UniProt P51449). Nature of the test: qHTS assay to identify small molecule antagonists of the retinoid-related orphan receptor gamma (ROR-gamma) signaling pathway (AID 1159521; also: nearly all actives have a fitted effect of over 50% in size; as to activity change, negative = inhibition: top concentration of the series differs between compounds). The following applies: Tet-on RORgamma CHO cells, RORE-luciferase, 16 h; series mostly up to 92.4 µM; activity change, negative = inhibition: at the top concentration. The text has this: U.S. Tox21 Program National Center for Advancing Translational Sciences [NCATS] NIH Chemical Genomics Center [NCGC] U.S. Environmental Protection Agency [EPA] National Institutes of Environmental Health Sciences [NIEHS] National Toxicology Program [NTP] U.S. Food and Drug Administration [FDA] Tox21 Assay Overview: Nuclear steroid hormone receptors are involved in many biological processes including inflammatory responses, cell proliferation, and apoptosis. Environmental factors or compounds disrupting these nuclear receptor pathways and gene expression may promote susceptibility to immunotoxicants and autoimmune diseases. One important group of these expression factors are the retinoid-related orphan receptors. To assess compounds that may interfere with the retinoid-related orphan receptor gamma (ROR-gamma) transcription factor, a cell-based luciferase assay was used. The CHO cell-based assay utilizes a TET-inducible ROR expression factor and ROR response element-LUC reporter gene. Reporter gene activity was induced using Doxycycline Hyclate and measured after 16 hr incubation. Tet-on ROR gamma CHO cells were used to screen against the Tox21 10K compound library for ROR gamma antagonists by quantification of decreased reporter gene activity in terms of decreased luminescence.
Tox21 Assay Protocol Summary: Tet-on ROR gamma CHO cells were dispensed at 1,000 cells in 4 uL of culture medium per well into white wall/solid bottom 1536-well plates using a Multidrop Combi (Thermo Scientific, Waltham, MA) dispenser. Following incubation at 37 C and 5% CO2 for 4 hr, 23 nL of compounds dissolved in DMSO, positive controls or DMSO only were transferred by a Pintool station (Kalypsys, San Diego, CA) and after 2 hr incubation at 37 C, one ul of 1 uM (final concentration) of Doxycycline Hyclate was added to all the wells by using a Flying Reagent Dispenser (FRD) (Aurora Discovery, San Diego, CA). After 16 hr incubation at 37 C and 5% CO2, 5 uL of ONE-Glo reagent (Promega Corporation, Madison, WI) was added to each assay plate using FRD. After 30 min incubation at room temperature, luminescence was quantified on a ViewLux plate reader (Perkin Elmer, Waltham, MA).
Turning to `C#CC(C)(C)NC(=O)c1cc(Cl)cc(Cl)c1`, the Potency entry was “inactive”.
Still for that read-out and setting: then `CCC[N+](=O)[O-]`, with 4.25 µM (active) and inactive; and `O=[N+]([O-])c1ccccc1`, with “inactive”.
Take `CC(NC(C)(C)C)C(=O)c1cccc(Cl)c1` (stereo not given): the “activity change, negative = inhibition” value was 8% (inactive).
As to `O=C(NC(=O)c1c(F)cccc1F)Nc1cc(Cl)c(OC(F)(F)C(F)C(F)(F)F)cc1Cl` (stereo not given), the Potency result was “inactive”.
On the same count and under the same terms, for `Cc1[nH]c(=O)n(C(C)(C)C)c(=O)c1Cl` the value was “inactive”; for `OC(O)C(Cl)(Cl)Cl`, “inactive”.
Same read-out and setting: for `Nc1ccc(Oc2ccc(N)cc2)cc1` the value was “inactive”; for `CC1OC(C)OC(C)O1` (stereo not given), “inactive”.
With `CCCCOC(=O)c1ccccc1C(=O)OCCCC`, the “activity change, negative = inhibition” value was 2.07% (inactive).
`CCCCN(CC)C(=O)SCCC`: the Potency entry was “inactive”.
For `CCN(CC)c1ccccc1`, the Potency entry was “inactive”.
As for `C[C@]12CC[C@H]3[C@@H](CC[C@@]45O[C@@H]4C(O)=C(C#N)C[C@]35C)[C@@H]1CC[C@@H]2O`, the Potency is 48.6 µM (active).
On to `C1CC2OC2CC1C1CO1` (stereo not given), for which the Potency entry is “inactive”.
Same read-out and setting: then `[N-]=[N+]=[N-]`, with “inactive”.
As for `O=[N+]([O-])c1ccc(Oc2ccc(Cl)cc2Cl)cc1`, the “activity change, negative = inhibition” value was 2.28% (inactive).
Still for that read-out and setting: then `CCOP(=S)(OCC)SCCSCC`, with 9.38% (inactive).
Take `CN(C)N=O`: the Potency result was “inactive”.
As to `COC(=O)NC(=S)Nc1ccccc1NC(=S)NC(=O)OC`, the Potency entry is “inactive”.
For `CC(C)(C)OOC(C)(C)C`, the Potency result is “inactive”.
The same measure, in the same setting: then `O=c1ccc(=O)[nH][nH]1`, with “inactive”; and `CC(=O)C=C(C)C`, with “inactive”.
Turning to `O=c1n(Cl)c(=O)n(Cl)c(=O)n1Cl`, the “activity change, negative = inhibition” value was 4.6% (inactive).
With `BrCCBr`, the Potency result is “inactive”.
Still for that read-out and setting: for `CCCN(CCC)N=O` the value was “inactive”; for `CON(C)C(=O)Nc1ccc(Cl)c(Cl)c1`, “inactive”.
Same read-out and setting: then `Cc1ccc(N)cc1Cl`, with “inactive”.
Consider `CCCN(CCC)c1c([N+](=O)[O-])cc(C(F)(F)F)cc1[N+](=O)[O-]`, for which the Potency result was “inactive”.
For the compound `Nc1ccc(Cc2ccc(N)cc2)cc1`, the Potency result was “inactive”.
`CCC[CH2][Sn]([Cl])([Cl])[Cl]`: the Potency entry is “inactive”.
Still for that read-out and setting: then `Cc1ccc(N)cc1N`, with “inactive”; and `O=Cc1cccc(Oc2ccccc2)c1`, with “inactive”.
Turning to `Clc1ccccc1Cl`, the Potency result was “inactive”.
`CC(Br)C(=O)O` (stereo not given): the Potency result is “inactive”.
Regarding `CCN(CC)CCO`, the Potency result is “inactive”.
With `CCNc1nc(NC(C)C)nc(SC)n1`, the “activity change, negative = inhibition” value was -12.5% (inactive).
`CC(C)N1C(=O)c2ccccc2NS1(=O)=O`: the Potency result was “inactive”.
The same measure, in the same setting: then `CC(C)C#N`, with “inactive”; and `CCCCCOC(=O)c1ccccc1C(=O)OCCCCC`, with “inactive”; and `CCC12COCN1COC2`, with “inactive”.
